# Values without a mark were called inactive. For some of these results: Measured potencies and affinities stand elsewhere. Activity calls are given as the source filed them. Unless noted, the rule behind the calls is not given here.
# Columns and labels:
# [1] = antimalarial activity against Dd2 strain (AID 2302;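 active = growth inhibition above 50% at the single 2 µM test dose, taken to imply half-maximal potency below 2 µM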;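 note: 0% = DMSO untreated growth and 100% = chloroquine plus artemisinin killed control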); conditions: P. falciparum Dd2 in RBCs, LDH growth readout, 72 h; at 2 µM; hits give high values
# [2] = human hepatoma cell viability loss – ATP luminescence, cytotoxicity control for P. falciparum antimalarial project, primary screen (AID 2303;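 active = inhibition above 50%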;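 note: 0% = DMSO wells and 100% = digitonin-killed cells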); conditions: HepG2 viability, 24-48 h, at 10 µM, hits give high values
# [3] = molecular target: L-lactate dehydrogenase (Plasmodium falciparum (isolate CDC / Honduras)) (UniProt Q27743); experiment: PfLDH activity inhibition – cell lysate, 3D7 strain, counter-screen for P. falciparum growth inhibition project (AID 2304);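 note: 0% = vehicle and 100% = reference inhibitor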; conditions: P. falciparum 3D7 crude extract, LDH APAD/NBT absorbance; at 2 µM; hits give high values
# [4] = inhibition of 3D7 malaria parasite growth – strain 3D7 (AID 2306);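 note: 0% = DMSO wells and 100% = chloroquine plus artemisinin control wells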; conditions: P. falciparum 3D7 erythrocytic growth, LDH absorbance, 72 h; at 2 µM; hits give high values
# [5] = molecular target: Calcium-dependent protein kinase 1 (Plasmodium falciparum (isolate 3D7)) (UniProt P62344); experiment: PfCDPK1 kinase inhibitors, biochemical, TCAMS library (AID 1159585; cut-off not given, nearly all actives have IC50 up to about 0.98 µM;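 note: inhibitors leave more ATP so luminescence rises with inhibition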); conditions: recombinant PfCDPK1, Kinase-Glo ATP depletion luminescence
# [6] = molecular target: Plasmodium falciparum protein kinase 6 (PK6, PF3D7_1337100) (UniProt Q8IDW1); experiment: PfPK6 kinase inhibitors, biochemical, TCAMS library (AID 1159586); conditions: recombinant PfPK6, Kinase-Glo ATP depletion luminescence
# [7] = molecular target: Protein kinase 7 (PK7), Plasmodium falciparum 3D7 (PF3D7_0213400) (UniProt Q7YTF7); experiment: inhibition of Plasmodium PK7 catalytic activity – biochemical, TCAMS antimalarial set, Kinase-Glo luminescence (AID 1159587); conditions: recombinant PfPK7, Kinase-Glo ATP depletion luminescence
# [8] = molecular target: Calcium-dependent protein kinase 4 (Plasmodium falciparum (isolate 3D7)) (UniProt Q8IBS5); experiment: PfCDPK4 kinase inhibitors, biochemical, TCAMS library (AID 1159588; cut-off not given, nearly all actives have IC50 up to about 0.91 µM); conditions: recombinant PfCDPK4, Kinase-Glo ATP depletion luminescence
# Chain of Calcium-dependent protein kinase 4 (Plasmodium falciparum (isolate 3D7)) (Q8IBS5 whole entry, looked up): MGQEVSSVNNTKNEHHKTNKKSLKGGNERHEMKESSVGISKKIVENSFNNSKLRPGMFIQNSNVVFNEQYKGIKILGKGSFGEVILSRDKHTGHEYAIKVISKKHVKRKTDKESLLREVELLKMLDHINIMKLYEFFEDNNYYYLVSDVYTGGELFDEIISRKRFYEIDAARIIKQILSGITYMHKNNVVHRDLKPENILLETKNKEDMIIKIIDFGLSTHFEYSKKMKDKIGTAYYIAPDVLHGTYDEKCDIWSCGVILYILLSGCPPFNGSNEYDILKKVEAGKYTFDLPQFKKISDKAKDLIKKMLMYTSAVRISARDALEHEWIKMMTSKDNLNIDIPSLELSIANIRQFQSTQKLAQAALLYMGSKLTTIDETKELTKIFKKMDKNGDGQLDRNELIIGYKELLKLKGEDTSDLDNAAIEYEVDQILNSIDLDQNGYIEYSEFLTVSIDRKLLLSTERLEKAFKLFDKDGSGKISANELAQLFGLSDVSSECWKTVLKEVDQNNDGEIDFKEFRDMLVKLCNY
# Chain of Calcium-dependent protein kinase 1 (Plasmodium falciparum (isolate 3D7)) (P62344 whole entry, looked up): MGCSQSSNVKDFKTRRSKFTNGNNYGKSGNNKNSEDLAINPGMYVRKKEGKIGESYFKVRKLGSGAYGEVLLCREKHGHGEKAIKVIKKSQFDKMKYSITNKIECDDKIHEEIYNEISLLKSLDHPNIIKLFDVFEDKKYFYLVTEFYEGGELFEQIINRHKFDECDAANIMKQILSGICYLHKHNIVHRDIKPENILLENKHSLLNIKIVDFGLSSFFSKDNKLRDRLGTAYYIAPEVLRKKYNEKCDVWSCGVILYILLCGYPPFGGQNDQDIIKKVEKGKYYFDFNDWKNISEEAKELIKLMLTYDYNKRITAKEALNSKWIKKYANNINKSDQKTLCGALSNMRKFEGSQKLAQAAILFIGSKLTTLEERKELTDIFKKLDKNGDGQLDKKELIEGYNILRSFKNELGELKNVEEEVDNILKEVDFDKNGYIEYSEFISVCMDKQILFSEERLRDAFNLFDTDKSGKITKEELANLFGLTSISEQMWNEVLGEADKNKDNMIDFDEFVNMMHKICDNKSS
# Chain of Plasmodium falciparum protein kinase 6 (PK6, PF3D7_1337100) (Q8IDW1 1-305): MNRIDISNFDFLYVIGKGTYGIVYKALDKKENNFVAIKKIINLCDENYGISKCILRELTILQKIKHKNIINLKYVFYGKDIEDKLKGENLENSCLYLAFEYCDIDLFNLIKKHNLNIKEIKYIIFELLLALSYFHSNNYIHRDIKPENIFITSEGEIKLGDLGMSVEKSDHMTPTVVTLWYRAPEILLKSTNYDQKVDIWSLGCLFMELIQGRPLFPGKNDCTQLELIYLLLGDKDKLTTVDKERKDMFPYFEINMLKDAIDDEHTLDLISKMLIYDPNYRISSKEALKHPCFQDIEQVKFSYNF
# Chain of L-lactate dehydrogenase (Plasmodium falciparum (isolate CDC / Honduras)) (Q27743 whole entry, looked up): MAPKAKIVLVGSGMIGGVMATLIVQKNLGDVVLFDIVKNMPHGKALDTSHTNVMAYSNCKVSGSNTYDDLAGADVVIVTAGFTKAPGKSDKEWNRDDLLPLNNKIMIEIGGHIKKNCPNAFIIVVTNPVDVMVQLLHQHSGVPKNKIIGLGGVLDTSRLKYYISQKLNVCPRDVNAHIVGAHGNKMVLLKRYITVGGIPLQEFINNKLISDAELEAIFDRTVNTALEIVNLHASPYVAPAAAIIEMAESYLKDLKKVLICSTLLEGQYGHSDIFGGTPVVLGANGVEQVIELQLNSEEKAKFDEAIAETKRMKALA
# Chain of Protein kinase 7 (PK7), Plasmodium falciparum 3D7 (PF3D7_0213400) (Q7YTF7 1-343): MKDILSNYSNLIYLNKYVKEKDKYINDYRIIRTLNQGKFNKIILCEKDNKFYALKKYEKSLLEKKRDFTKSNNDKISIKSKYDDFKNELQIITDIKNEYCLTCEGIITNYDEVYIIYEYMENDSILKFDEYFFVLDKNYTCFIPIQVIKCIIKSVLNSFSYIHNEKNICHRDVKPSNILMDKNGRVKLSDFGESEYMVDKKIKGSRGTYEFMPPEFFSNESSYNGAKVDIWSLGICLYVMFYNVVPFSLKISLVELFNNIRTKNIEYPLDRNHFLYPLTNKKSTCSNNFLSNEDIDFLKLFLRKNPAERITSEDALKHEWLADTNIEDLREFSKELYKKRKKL
SMILES,growth inhibition [1],inhibition [2],inhibition [3] [%],growth inhibition [4],outcome [5],outcome [6],outcome [7],outcome [8]
CCCCCCN1CCC(NCc2cccc(C(F)(F)F)c2)CC1,82% (active),18%,-6,103% (active),inactive,inactive,inactive,inactive
NC(=O)COc1c(C2CCN(CCCCNC(=O)c3ccc(-c4ccc(Cl)cc4)c(O)c3)CC2)ccc2c1CCCC2,72% (active),97% (active),4,101% (active),inactive,inactive,inactive,inactive
COc1cc2c(cc1OC)CN(CCc1ccc(NC(=O)c3cc4cc(OC(F)(F)F)ccc4[nH]3)cc1)CC2,20%,36%,-3,99% (active),inactive,inactive,inactive,inactive
COc1ccc(C2C(C(=O)Nc3ccc(C)c(F)c3)c3cc(OC)c(OC)cc3C(=O)N2C)cc1 (stereo not given),26%,6%,-2,81% (active),inactive,inactive,inactive,inactive
CCN(CCCN1CCCCC1)c1cc(C)nc(Nc2cccc(OC(F)(F)F)c2)n1,99% (active),32%,-2,102% (active),inactive,inactive,inactive,inactive
COc1ccc(OC)c(Cc2cnc3nc(N)nc(N)c3c2C)c1,97% (active),68% (active),5,92% (active),inactive,inactive,inactive,inactive
Cc1occc1C(=O)Nc1nc(-c2ccccn2)nc2ccsc12,98% (active),68% (active),5,98% (active),inactive,inactive,inactive,inactive
O=C(NC1CCC(N2CCC(Cc3ccc(F)cc3)CC2)CC1)c1cc2ccccc2[nH]1 (stereo not given),39%,60% (active),-2,98% (active),inactive,inactive,inactive,inactive
c1cc(CNCCc2ccncc2)cc(-c2ccc(-c3nc4ccccc4[nH]3)cc2)c1,97% (active),28%,5,99% (active),inactive,inactive,inactive,inactive
Cc1ccc2c(c1)C1(CC(=O)N(CCc3scnc3C)C1=O)C(=O)N2Cc1ccccc1 (stereo not given),73% (active),-5%,2,83% (active),inactive,inactive,inactive,inactive
COc1ccc(C=NNc2c3ccccc3nc3ccccc23)c2ccccc12,23%,9%,2,82% (active),inactive,inactive,inactive,inactive
COc1ccc2nccc([C@@H](O)CN3CCC(NCCOc4ccc(F)cc4F)CC3)c2c1,68% (active),13%,-5,101% (active),inactive,inactive,inactive,inactive
CN(CCN(C)CC(O)c1ccc(Cl)c(Cl)c1)CC(O)c1ccc(Cl)c(Cl)c1 (stereo not given),73% (active),22%,-2,91% (active),inactive,inactive,inactive,inactive
CC1CC(C)CN(S(=O)(=O)c2cc(C(=O)Nc3cccc([N+](=O)[O-])c3)ccc2Br)C1 (stereo not given),68% (active),1%,-5,101% (active),inactive,inactive,inactive,inactive
O=C(Cn1cnc2c(nnn2Cc2ccccc2F)c1=O)Nc1ccc2c(c1)OCCO2,1%,-6%,-2,86% (active),inactive,inactive,inactive,inactive
CCC(CC)(Cc1ccccc1)NC(=O)[C@H](Cc1ccc(OC)c(OC)c1)Nc1ccc(C#N)c2ccccc12,69% (active),16%,0,90% (active),inactive,inactive,inactive,inactive
Fc1ccc(C=NNc2ccnc3ccccc23)cc1,101% (active),21%,4,101% (active),inactive,inactive,inactive,inactive
O=C(/C=C/c1ccc(Cl)c(Cl)c1)NCCCCCN1CCC(CCNC(=O)/C=C/c2ccc(Cl)c(Cl)c2)CC1,56% (active),68% (active),-5,101% (active),inactive,inactive,inactive,inactive
COc1ccc(C2C(C(=O)OC3CCCC3)=C(C)NC3=C2C(=O)CCC3)cc1Br (stereo not given),77% (active),-2%,5,94% (active),inactive,inactive,inactive,inactive
O=C(CC1NC(=O)c2ccccc21)Nc1ccc(-c2ccc(-c3nc4ccc(C(F)(F)F)cc4[nH]3)cc2)cc1 (stereo not given),70% (active),39%,-2,87% (active),inactive,inactive,inactive,inactive

# Source: PubChem BioAssay
